These results are taken from PubChem BioAssay (NCI).

Common to all, as to experiment: NCI-60 one-dose screen, 48 h (100 = growth as untreated, 0 = no growth, -100 = all killed)
Conditions in all cases: 10 µM unless noted

Assay [1] relates to HCT-15 colon.
Assay [2] deals with HT29 colon.
Assay [3] deals with SNB-75 CNS.
Assay [4] relates to SNB-19 CNS.
Assay [5] relates to U251 CNS.
Assay [6] relates to PC-3 prostate.
For assay [7], the system named is SK-MEL-5 melanoma.
Assay [8] deals with UACC-62 melanoma.
The subject of assay [9] is LOX IMVI melanoma.
The test system of assay [10] is SK-MEL-28 melanoma.
Assay [11] relates to SK-MEL-2 melanoma.
For assay [12], the system named is EKVX NSCLC.
Assay [13] relates to SN12C renal.
Assay [14] has as its system UO-31 renal.
In assay [15] the test system is TK-10 renal.
Assay [16] concerns ACHN renal.
For assay [17], the system named is CAKI-1 renal.
Assay [18] concerns A498 renal.
Assay [19] relates to CCRF-CEM leukemia.
Assay [20] has as its system MOLT-4 leukemia.

The structures appear in SMILES notation. The panel holds about 83,000 compounds, 20% with a hit somewhere; the sample as a whole holds those more often.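 Results are percent growth after 48 hours of single-concentration exposure. 100 means growth as in untreated cells, lower positive values show inhibition; negative values down to -100 show cell death.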 Unmarked numbers belong to inactive results. The source made the active and inactive calls. Rule for the calls: active = growth percent below 10; inactive = the rest.

In the case of `Cn1cc(-c2nc(-c3c[nH]c4ccncc34)cs2)c2cc(Br)ccc21`, the growth in assay [1] is -85.4% (active); in assay [2], -81.9% (active); in [3], -97% (active); in [4], -76% (active); in assay [5], -84.1% (active); in assay [6], -86.4% (active). Also, the growth in assay [7] was -47.9% (active); in assay [8], -86.7% (active); in [9], -90% (active); in assay [10] it was -91.3% (active); in [11] it was -57.7% (active); in [12], -75.3% (active). The growth in assay [13] is -74.4% (active); in assay [14], -91.2% (active); in assay [15] it was -84% (active); in assay [16], -98.9% (active); in assay [17] it was -77.2% (active); in assay [18], -78% (active). For the same compound, the growth in assay [19] was -43.4% (active); in assay [20], -66.4% (active).
On to `Cc1ccc(/C=C2\CN(C(=O)C(Cl)Cl)C/C(=C\c3ccc(C)cc3)C2=O)cc1`, for which the growth was -39.2% (active) in [1]; -5.72% (active) in assay [2]; -30.2% (active) in assay [3]; -53.7% (active) in [4]; -94.9% (active) in [5]; -49.3% (active) in assay [6]. In addition, the growth in assay [7] was -81.8% (active); in [8] it was -67.2% (active); in assay [9], -92.2% (active); in [10], -56.1% (active); in assay [11], -5.43% (active); in [12], -48.7% (active). For the same compound, the growth in assay [13] was -51.3% (active); in [14] it was -100% (active); in [15], -63.1% (active); in assay [16], -97.8% (active); in assay [17], -49.6% (active); in assay [18] it was -89.3% (active). Moreover, the values for the growth in [19] and in [20] were 9.16% (active) and 0.0942% (active), respectively.
As to `COc1cc(C2C3=C(COC3=O)N(CCO)c3cc4c(cc32)OCCO4)cc(OC)c1OC` (stereo not given), the growth in [1] was 6.81% (active); in assay [2], -25.4% (active); in assay [3] it was -5.04% (active); in assay [4], 7.63% (active); in assay [5], 9.63% (active); in assay [6], 14.3%. Besides, the growth in assay [7] is -30.9% (active); in assay [8] it was 6.33% (active); in [9], 17.7%; in [10] it was 42.8%; in [11] it was 58.5%; in assay [12] it was 45.7%. Further, the growth in assay [13] was 23.8%; in assay [14], 54.3%; in assay [15] it was 60.3%; in assay [16], 20.7%; in [17] it was 41.3%; in [18], -28.8% (active). For the same compound, the growth is 13.2% in assay [19] and 8.21% (active) in assay [20].
Consider `CCN(CC)c1ccc(/C=C\c2cc(C)c3cc(C)ccc3n2)cc1`, for which the growth in assay [1] was 21.1%; in assay [2], -17.9% (active); in [3], 39.7%; in assay [4], 49.5%; in [5], 25.6%; in assay [6] it was 23.1%. Further, the growth was 2.69% (active) in assay [7]; 36.8% in [8]; 18.1% in [9]; 50.7% in assay [10]; 14.4% in [11]; 61.6% in assay [12]. Besides, the growth was 45.1% in assay [13]; 26.6% in [14]; 54.8% in assay [15]; 38.8% in assay [16]; 28.5% in assay [17]; 18.2% in assay [18]. Besides, the growth was 34.1% in assay [19] and 40.2% in assay [20].
For `COc1ccc(C/C(C)=C(\c2ccc(O)cc2)c2ccc(OCCN3CCCC3)cc2)cc1`, the growth in assay [1] is 102%; in assay [2], 88.4%; in assay [3], 94.2%; in assay [4], 103%; in [5], 106%; in assay [6], 96.8%. The growth in assay [7] was 111%; in [8], 102%; in [9], 98.3%; in [10], 97%; in assay [11], 100%; in assay [12], 101%. Moreover, the growth was 100% in [13]; 86.1% in assay [14]; 121% in assay [15]; 97.1% in assay [16]; 97% in assay [17]; 91.7% in assay [18]. Further, the growth in assay [19] was 92.3%; in assay [20], 85.3%.
Consider `O=C(Nc1ccc(F)cc1)Nc1ccccc1CNc1nc(Nc2ccc(OCCN3CCCC3)cc2)ncc1Cl`, for which the growth is 38.8% in assay [1]; 6.13% (active) in assay [2]; -15.7% (active) in assay [3]; 45.8% in assay [4]; 20.6% in assay [5]; 61.7% in [6]. The growth in assay [7] was 44.9%; in assay [8], 95.2%; in assay [9] it was -57.6% (active); in assay [10], -13.3% (active); in [11], 99%; in assay [12] it was 53.9%. Also, the growth is -21.7% (active) in assay [13]; -81.5% (active) in [14]; 47.2% in assay [15]; -61.9% (active) in [16]; 31.2% in [17]; 80.4% in [18]. Further, the values for the growth in [19] and in assay [20] were 6.77% (active) and 14.1%, respectively.
For the compound `Clc1ccc(-c2nc(-c3c[nH]c4ncccc34)cs2)cc1`, the growth is 98.7% [100 µM] in assay [1]; 80.2% [100 µM] in assay [2]; -11.3% [100 µM] (active) in [3]; 48.7% [100 µM] in assay [4]; 16.2% [100 µM] in assay [5]; 43.9% [100 µM] in assay [6]. The growth in assay [7] was 84.1% [100 µM]; in assay [8] it was 71.2% [100 µM]; in [9], 62.6% [100 µM]; in assay [10], 94% [100 µM]; in assay [11], 72% [100 µM]; in assay [12], 34.7% [100 µM]. The growth is 62.4% [100 µM] in assay [13]; 65.7% [100 µM] in [14]; 39.7% [100 µM] in [15]; 66.9% [100 µM] in assay [16]; 49.4% [100 µM] in assay [17]; 47.2% [100 µM] in assay [18]. In addition, the growth in [19] was 109% [100 µM]; in assay [20], 98.1% [100 µM].
`COc1cccc(NC(=O)c2cccc(C3CCc4c(cc(OC)c(OC)c4OC)O3)c2)c1` (stereo not given): the growth in [1] was 63.2%; in [2] it was 71.9%; in assay [3], 85.6%; in [4], 74.1%; in [5], 75.5%; in assay [6], 28.9%. The growth was 36.4% in assay [7]; 40.6% in assay [8]; 59.9% in [9]; 81.5% in assay [10]; 65.5% in [11]; 69.1% in assay [12]. In addition, the growth in assay [13] is 55.2%; in assay [14], 34.5%; in [15] it was 74.5%; in [16], 66.8%; in assay [17], 80.3%; in [18] it was 30.2%. For the same compound, the growth in [19] is 22.1%; in assay [20], 7.7% (active).
